Test results taken from PubChem BioAssay AID720697 (Broad Institute, 2013).
Potency and affinity values are given separately. Inconclusive results are not listed. Active and inactive are the calls of the source.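 The calls were made as follows: active = signal loss with fitted half-maximal concentration at or below twice the top valid tested dose in every test run; inconclusive = runs disagree, flat 30 to 70% signal loss, or poor fit; inactive = all runs flat, opposite direction, or potency beyond limit.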

Assay: HEK293T cytotoxicity, dose response, cytotoxicity control for miR-122 modulator project, cell-based, inhibitor set, cherry-pick, set 2 (AID 720697);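 also: 0% = median of neutral control wells and -100% = MG132 positive control wells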
Details: HEK293T viability, CellTiter-Glo luminescence, 48 h; series mostly up to 26 µM; activity change, negative = cytotoxicity: at the top concentration

Compound	activity change, negative = cytotoxicity
O=C(COc1ccccc1F)N1CCc2ccccc2C1	15.7% (inactive)
CCC(=O)N1C[C@H]2[C@@H](c3ccccc31)[C@H](CO)N2C(=O)Nc1ccccc1F	-17.6% [at 23.5 µM] (inactive)
CCCNC(=O)Nc1ccc2c(c1)C(=O)N(C)[C@H]1CC[C@@H](CC(=O)NCC3CCCCC3)O[C@@H]1CO2	59.2% (inactive)
C/C=C/c1ccc([C@H]2[C@@H](CO)N(C(=O)C3CC3)[C@H]2CN(C)C(=O)CC2CC2)cc1	115% (inactive)
O=C(NC[C@H]1[C@H](c2ccccc2)[C@H](CO)N1CC1CCCC1)c1ccncc1	91% [at 23.5 µM] (inactive)
C/C=C/c1ccc([C@H]2[C@@H](CO)N(Cc3ccccn3)[C@@H]2CNC(=O)CC)cc1	-24.5% [at 23.5 µM] (inactive)
O=C(Nc1ccccc1F)N1[C@H](CO)[C@@H]2c3ccccc3NC[C@@H]21	6.09% [at 23.5 µM] (inactive)
COCC(=O)N1[C@H](CO)[C@@H](c2ccccc2)[C@H]1CNC(=O)c1ccccn1	106% [at 23.5 µM] (inactive)
CCCC(=O)Nc1ccc2c(c1)C(=O)N(C)[C@@H]1CC[C@H](CC(=O)NCc3cccc(F)c3)O[C@H]1CO2	139% (inactive)
CCCC(=O)Nc1ccc2c(c1)C(=O)N(C)[C@@H]1CC[C@H](CC(=O)N3CCc4ccccc4C3)O[C@H]1CO2	83.8% (inactive)
C/C=C/c1ccc([C@H]2[C@H](CO)N[C@@H]2CN(CC)C(=O)c2cccnc2)cc1	72.5% (inactive)
Cc1nn(C)cc1NC(=O)C[C@H]1CC[C@H]2[C@H](COc3ccc(NC(=O)c4cccc(F)c4)cc3C(=O)N2C)O1	132% (inactive)
O=C(NC[C@H]1[C@@H](c2ccccc2)[C@@H](CO)N1CC1CCCC1)c1ccncc1	49.9% (inactive)
COCCNC(=O)C[C@@H]1CC[C@@H]2[C@H](COc3ccc(NS(=O)(=O)c4ccc(Cl)cc4)cc3C(=O)N2C)O1	18.8% (inactive)
CCN(C[C@@H]1[C@@H](c2ccccc2)[C@@H](CO)N1C(=O)COC)S(C)(=O)=O	-30.5% [at 23.5 µM] (inactive)
C/C=C/c1ccc([C@H]2[C@@H](CO)N[C@@H]2CN(CC(C)C)C(=O)c2ccccn2)cc1	83.9% (inactive)
CCN(CC)CCNC(=O)c1ccc(NC(=O)c2cn(-c3ccc(F)cc3)nc2-c2cccc(OC)c2)cc1	-17.7% [at 6 µM] (inactive)
CN1C(=O)c2cc(NC(=O)c3cccc(F)c3)ccc2OC[C@@H]2O[C@H](CC(=O)O)CC[C@H]21	24.4% (inactive)
COc1cccc(CNC(=O)C[C@H]2CC[C@@H]3[C@@H](COc4ccc(NC(C)=O)cc4C(=O)N3C)O2)c1	-12.8% (inactive)
Cc1ccc(S(=O)(=O)Nc2ccc3c(c2)C(=O)N(C)[C@@H]2CC[C@@H](CC(=O)NCCc4ccncc4)O[C@@H]2CO3)cc1	45.1% (inactive)

Compound	activity change, negative = cytotoxicity
CC(C)N(C[C@H]1[C@H](c2ccccc2)[C@@H](CO)N1S(C)(=O)=O)C(=O)CN(C)C	146% [at 23.5 µM] (inactive)
CCNC(=O)Nc1ccc2c(c1)C(=O)N(C)[C@H]1CC[C@H](CC(=O)NCCOC)O[C@@H]1CO2	-18.8% (inactive)
C/C=C/c1ccc2c(c1)O[C@H](CN(C)C(=O)NCCC)[C@H](C)CN([C@@H](C)CO)S2(=O)=O	152% (inactive)
C[C@H]1CN([C@@H](C)CO)C(=O)c2cc(C#CC3CCCC3)cnc2O[C@H]1CN(C)C(=O)Cc1ccccn1	-5.5% (inactive)
O=C(CN1CCN(c2nc(-c3ccccc3)cs2)CC1)Nc1ccc2c(c1)OCO2	59.5% (inactive)
CN1C(=O)c2cc(NC(=O)c3ccc4c(c3)OCO4)ccc2OC[C@H]2O[C@H](CC(=O)O)CC[C@@H]21	-4.6% (inactive)
COCC(=O)Nc1ccc2c(c1)C(=O)N(C)[C@@H]1CC[C@H](CC(=O)NC3CCCC3)O[C@H]1CO2	62.5% (inactive)
CCCC(=O)Nc1ccc2c(c1)C(=O)N(C)[C@H]1CC[C@H](CC(=O)NCCN3CCCCC3)O[C@@H]1CO2	27.1% (inactive)
CC(=O)N(C[C@H]1N[C@H](CO)[C@@H]1c1ccc(-c2ccccc2)cc1)C(C)C	51.1% (inactive)
CCCNC(=O)Nc1ccc2c(c1)C(=O)N(C)[C@H]1CC[C@H](CC(=O)NC3CCC3)O[C@H]1CO2	130% (inactive)
Cc1ccccc1-c1nc(CN2CCCC(C(=O)NCCCN3CCOCC3)C2)c(C)o1 (centres undefined)	124% (inactive)
CN1C(=O)c2cc(NC(=O)c3cccc(F)c3)ccc2OC[C@@H]2O[C@@H](CC(=O)O)CC[C@H]21	97.3% [at 23.5 µM] (inactive)
CN1C(=O)c2cc(NC(=O)Nc3ccc(Cl)cc3)ccc2OC[C@@H]2O[C@@H](CC(=O)NCCN3CCCCC3)CC[C@H]21	54.3% (inactive)
CN1C(=O)c2cc(NC(=O)c3cccs3)ccc2OC[C@@H]2O[C@@H](CC(=O)NCCN3CCCCC3)CC[C@@H]21	36.2% [at 23.5 µM] (inactive)
CC(C)C(=O)Nc1ccc2c(c1)C(=O)N(C)[C@@H]1CC[C@@H](CC(=O)NCC3CC3)O[C@H]1CO2	51.9% (inactive)
COc1ccc(C(C#N)Nc2ccc(C)cc2)cc1 (centres undefined)	1.55% (inactive)
COCC(=O)N(C)C[C@H]1Oc2cc(-c3ccccc3F)ccc2S(=O)(=O)N([C@H](C)CO)C[C@H]1C	69.5% (inactive)
COc1cccc(-c2nc(NCCN3CCOCC3)c3ccccc3n2)c1O	61.8% (inactive)
CNC(=O)C[C@H]1CC[C@@H]2[C@@H](COc3ccc(NC(=O)Nc4ccc(Cl)cc4)cc3C(=O)N2C)O1	21% [at 23.5 µM] (inactive)
